# From the supplement of paper PMC11624193, “Coupling cellular drug-target engagement to downstream pharmacology with CeTEAM” (Nature Communications, 2024)
# Where a name gives a salt, the structure may show the parent alone.
# Target: PARP1 L713F-nLuc biosensor (HCT116) (UniProt P09874)
# Test: PARP1 L713F-nLuc/akaLuc ratio relative to DMSO control (biosensor stabilization) (fold change); higher = more PARP1 biosensor stabilization (target engagement / stabilizer), active = hit call of the paper
# Conditions: stock concentration (mM; final µM = stock mM x 1): 10; 24 h;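 active = log2 fold change beyond 2 SD from the library mean after excluding viability outliers; inactive = within 2 SD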
# PARP1 L713F-nLuc biosensor (HCT116), sequence (P09874 whole entry L713F, looked up): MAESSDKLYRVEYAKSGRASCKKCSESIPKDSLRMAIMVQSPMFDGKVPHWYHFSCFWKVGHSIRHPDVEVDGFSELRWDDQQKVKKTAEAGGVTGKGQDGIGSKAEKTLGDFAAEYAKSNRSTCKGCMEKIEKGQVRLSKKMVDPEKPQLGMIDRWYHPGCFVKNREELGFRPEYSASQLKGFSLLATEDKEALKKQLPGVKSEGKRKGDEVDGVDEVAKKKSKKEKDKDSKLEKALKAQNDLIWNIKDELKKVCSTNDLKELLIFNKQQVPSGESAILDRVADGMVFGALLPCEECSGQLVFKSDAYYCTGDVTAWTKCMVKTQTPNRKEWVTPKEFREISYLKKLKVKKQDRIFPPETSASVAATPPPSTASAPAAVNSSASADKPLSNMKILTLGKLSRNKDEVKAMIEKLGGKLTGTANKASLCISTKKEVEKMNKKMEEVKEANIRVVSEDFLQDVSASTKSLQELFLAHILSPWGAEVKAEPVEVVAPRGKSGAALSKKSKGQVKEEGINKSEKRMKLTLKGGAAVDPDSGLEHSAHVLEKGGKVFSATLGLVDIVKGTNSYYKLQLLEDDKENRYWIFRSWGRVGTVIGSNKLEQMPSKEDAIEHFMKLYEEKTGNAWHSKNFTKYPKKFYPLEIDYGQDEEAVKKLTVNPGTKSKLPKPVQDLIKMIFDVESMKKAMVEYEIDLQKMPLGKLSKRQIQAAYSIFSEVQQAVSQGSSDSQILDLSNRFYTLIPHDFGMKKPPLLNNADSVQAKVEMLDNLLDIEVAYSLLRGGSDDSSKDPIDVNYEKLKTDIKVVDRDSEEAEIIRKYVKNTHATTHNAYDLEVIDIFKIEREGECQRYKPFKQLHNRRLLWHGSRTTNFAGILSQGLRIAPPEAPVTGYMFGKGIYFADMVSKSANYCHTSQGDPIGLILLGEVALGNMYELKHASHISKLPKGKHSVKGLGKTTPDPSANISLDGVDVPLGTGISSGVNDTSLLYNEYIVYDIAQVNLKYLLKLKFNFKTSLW
row,SMILES,PARP1 L713F-nLuc/akaLuc ratio
1,CN(C)CCCN(CC[C@H](N)C(=O)O)C[C@H]1O[C@@H](n2cnc3c(N)ncnc32)[C@H](O)[C@@H]1O [GSK2807 (Trifluoroacetate)],0.926 (inactive)
2,CCN(CC)c1ccc(C=NNC(=O)c2ccncc2)c(O)c1,0.543 (inactive)
3,CN(C)C[C@@H]1CCn2cc(c3ccccc32)C2=C(C(=O)NC2=O)c2cn(c3ccccc23)CCO1 [Ruboxistaurin (hydrochloride)],0.778 (inactive)
4,N[C@@H]1CCCN(c2c(/C=C3\SC(=O)NC3=O)cccc2-c2ccccc2)C1,0.726 (inactive)
5,O=c1sn(-c2cccc3ccccc23)c(=O)n1Cc1ccccc1 [Tideglusib],1.22 (inactive)
6,O=C(O)CCNc1cc(N2CCc3ccccc3CC2)nc(-c2cccnc2)n1,1.22 (inactive)
7,O=C(NOCCO)c1ccc2cncn2c1Nc1ccc(I)cc1F,0.421 (inactive)
8,NC(=O)N1CCC(CC(=O)N2CCC([C@H]3c4ncc(Br)cc4CCc4cc(Cl)cc(Br)c43)CC2)CC1 [Lonafarnib],1.59 (inactive)
9,C/C=C(/C)C(=O)O[C@H]1Cc2cc3ccc(=O)oc3cc2OC1(C)C [Decursinol angelate],0.885 (inactive)
10,COC(=O)c1cccc(NC(=O)NC2CCN(c3ccnc(Nc4ccc(F)cc4)n3)C2)c1 (stereo not drawn),1.07 (inactive)
11,CC(C)[C@H]1C(=O)N[C@@H](CCCN=C(N)N)C(=O)NCC(=O)N[C@@H](CC(=O)O)C(=O)N[C@H](Cc2ccccc2)C(=O)N1C,0.738 (inactive)
12,NC(=O)c1nc(-c2c(F)cccc2Cl)oc1Nc1ccc(C(=O)N2CCOCC2)cc1,0.914 (inactive)
13,CCS(=O)(=O)N1CCC([C@@H](C)n2c(C)c(C(=O)NCc3c(OC)cc(C)[nH]c3=O)c3ccccc32)CC1 (racemic) [CPI-169 (racemate)],1.12 (inactive)
14,CN1CCc2c(c3ccccc3n2Cc2ccc(C(=O)NO)cc2)C1 [Tubastatin A (Hydrochloride)],2.07 (inactive)
15,Cc1cn(-c2cc(NC(=O)c3ccc(C)c(Nc4nccc(-c5cnccn5)n4)c3)cc(C(F)(F)F)c2)cn1 [Radotinib],0.904 (inactive)
16,CC#CC(=O)N1CCC[C@H]1c1nc(-c2ccc(C(=O)Nc3ccccn3)cc2)c2c(N)nccn12 [Acalabrutinib (ACP-196)],1.28 (inactive)
17,Nc1nc(=O)n(-c2cccc(-c3ccccc3)c2)cc1Cl [Bobcat339 (hydrochloride)],0.757 (inactive)
18,CCN(C(=O)CO)[C@H]1CN(/C(=N\C#N)Nc2cccc(OC(F)F)c2)N=C1c1ccc(Cl)c(Cl)c1,1.37 (inactive)
19,CO[C@@H](C(=O)N1Cc2[nH]nc(NC(=O)c3ccc(N4CCN(C)CC4)cc3)c2C1)c1ccccc1 [Danusertib],0.752 (inactive)

row,SMILES,PARP1 L713F-nLuc/akaLuc ratio
1,O=C(COc1cccc2c(=O)[nH]ccc12)c1ccccc1,1.08 (inactive)
2,CNC(=O)c1nnc(NC(=O)C2CC2)cc1Nc1cccc(-c2ncn(C)n2)c1OC [Deucravacitinib],0.748 (inactive)
3,CN1CCCN(C(=O)c2cccc(-c3ccc(/C=C4/C(=O)Nc5ccc(Cl)cc54)o3)c2)CC1 [CX-6258 (hydrochloride)],0.53 (inactive)
4,Nc1ncc(-c2cnn(CCO)c2)c2scc(-c3ccc(NC(=O)Nc4cccc(F)c4)cc3)c12 [Ilorasertib (hydrochloride)],0.906 (inactive)
5,COc1cc2ncnc(Nc3ccc(O)cc3)c2cc1OC,0.842 (inactive)
6,CN(C)c1nc2c(Br)c(Br)c(Br)c(Br)c2n1CC(=O)O,1.02 (inactive)
7,OC(COc1ccc(C(F)(F)F)cc1)CN(Cc1ccccc1)Cc1ccccc1 (stereo not drawn),1.03 (inactive)
8,COC(=O)c1ccc2c(c1)NC(=O)/C2=C(\Nc1ccc(N(C)C(=O)CN2CCN(C)CC2)cc1)c1ccccc1 [Nintedanib (BIBF 1120)],0.6 (inactive)
9,CNc1nc(Nc2cn(C(C)(C)C#N)nc2C)ncc1C(F)(F)F,0.811 (inactive)
10,CNc1cc(Nc2cccn(-c3ccccn3)c2=O)nn2c(C(=O)N[C@@H]3C[C@@H]3F)cnc12,0.72 (inactive)
11,c1cc(-c2cnn3cc(-c4ccc(OCCN5CCCCC5)cc4)cnc23)ccn1 [Dorsomorphin (dihydrochloride)],1.8 (inactive)
12,C/C(=N\NC(=O)c1cccc(S(=O)(=O)N2CCN(C)CC2)c1)c1cc(Cl)ccc1O [Seclidemstat],0.552 (inactive)
13,C[C@H]1CCCN1Cc1nc2cc(NC(=O)c3ccc4c(cnn4C)c3)ccc2[nH]1,0.788 (inactive)
14,O=C1NC(=O)/C(=C\c2cccc(C(F)(F)F)c2)S1,0.962 (inactive)
15,COc1ccc(CN2CCC(c3ccc4nc(C(=O)N5CCN(Cc6ccc(C(F)(F)F)cc6)CC5)[nH]c4c3)CC2)cn1,0.348 (inactive)
16,Cc1nc(=O)c2cc(CN(C)c3ccc(C(=O)N[C@@H](CCC(=O)O)C(=O)O)s3)ccc2[nH]1 [Raltitrexed],1.07 (inactive)
17,COc1cc(Nc2ncc(F)c(Nc3ccc4c(n3)N(COP(=O)(O)O)C(=O)C(C)(C)O4)n2)cc(OC)c1OC [Fostamatinib (R788)],0.614 (inactive)
18,Cc1c(Cn2c(C)nc3c(C(=O)O)cc(N4CCOCC4)cc32)cccc1C(F)(F)F,1.38 (inactive)
19,COc1cc2onc(C)c2cc1NS(=O)(=O)c1cc(Br)ccc1OC,0.95 (inactive)
